From PubChem BioAssay AID1159580 (chemical genetic matrix, 2015)
Screen size: about 5,500 compounds; about 2,000 (36%) were called active. Not shown: some 18% with an inconclusive outcome. Rule as the data show it: active = normalized growth mostly below about 0.91 (no sharp cut-off); inconclusive = no clear call, values can overlap the other calls; inactive = mostly above about 0.92. The list shows a part of the results.

Test: chemical genetic growth profiling, strain panel (AID 1159580);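 also: tested at 20 µM; growth read once vehicle control cultures reached saturation at 30 °C; 1 = growth at the plate median or of vehicle wells; lower values mean less growth of the strain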
Conditions: S. cerevisiae deletion strains, growth OD
[1] = locus YGR078C, strain PAC10, active compounds read low
[2] = locus YJR075W, strain HOC1, active compounds read low
[3] = locus YNL128W, strain TEP1, active compounds read low
[4] = locus YNL153C, strain GIM3, active compounds read low
[5] = locus YNL322C, strain KRE1, active compounds read low
[6] = locus YPL055C, strain LGE1, active compounds read low

Measured: normalized growth

CN(C)C(=O)N=NC(=O)N(C)C
inactive: locus YAL040C, strain CLN3, active compounds read low 0.985 | locus YCL061C, strain MRC1 (second series), active compounds read low 0.994 | locus YDR363W, strain ESC2, active compounds read low 1.04 | locus YER002W, strain NOP16, active compounds read low 1.03 | [1] 0.99 | [2] 1.02 | [3] 0.983 | [4] 0.968 | locus YNL175C, strain NOP13, active compounds read low 0.996 | locus YNL197C, strain WHI3, active compounds read low 0.984 | locus YNL224C, strain SQS1, active compounds read low 1.01 | [5] 1.02 | locus YOR083W, strain WHI5 (second series), active compounds read low 0.968 | [6] 1.06

O=C1CC2(CCCC2)C(=O)N1CCNc1nccc(C(F)(F)F)n1
inactive: locus YAL013W, strain DEP1, active compounds read low 1.01 | locus YBR229C, strain ROT2, active compounds read low 0.991 | locus YCL061C, strain MRC1, active compounds read low 0.977 | locus YDL101C, strain DUN1, active compounds read low 0.985 | locus YDR150W, strain NUM1, active compounds read low 1.05 | locus YEL061C, strain CIN8, active compounds read low 1.01 | [1] 0.982 | locus YHR030C, strain SLT2, active compounds read low 0.994 | locus YHR087W, strain rtc3, active compounds read low 1.03 | locus YJL187C, strain SWE1, active compounds read low 0.995 | locus YJR043C, strain POL32, active compounds read low 0.999 | [2] 0.97 | locus YKL190W, strain CNB1, active compounds read low 0.984 | locus YLR039C, strain RIC1, active compounds read low 0.935 | locus YLR058C, strain SHM2 (second series), active compounds read low 0.975 | locus YLR085C, strain ARP6, active compounds read low 0.999 | locus YLR262C, strain YPT6, active compounds read low 0.972 | locus YML094W, strain GIM5, active compounds read low 1 | locus YMR219W, strain ESC1, active compounds read low 0.997 | locus YMR263W, strain SAP30, active compounds read low 1.01 | [3] 0.989 | [4] 1.01 | locus YNL298W, strain CLA4 (second series), active compounds read low 0.964 | [5] 0.993 | locus YNR030W, strain Alg12, active compounds read low 0.986 | [6] 1.03 | locus YPL241C, strain CIN2, active compounds read low 1 | locus YPR135W, strain CTF4, active compounds read low 0.941
